Test results as given in PubChem BioAssay (NCATS).
Inconclusive results are not listed. The source made the active and inactive calls. Calls follow the shape of the dose curve; as a rule, active = well fitted cell-killing curve with a large enough effect; inconclusive = small, poorly fitted or top-dose-only effect, or effect the other way; inactive = no such curve, though single readings can be large or run the other way.

Columns and labels:
[1] = Quantitative High-Throughput drug screen in 47 multiple myeloma cell lines against the NCATS MIPE library collection: OCIMY1_PLB cell viability assay (AID 1918979); also: nearly all actives have a fitted effect of over 35% in size
How it was run: (§1)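 Cells were exposed to library compounds for 48 hours, after which ATP was measured by CellTiter-Glo. Signal was taken as median relative luminescence units.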

[2] = Quantitative High-Throughput drug screen in 47 multiple myeloma cell lines against the NCATS MIPE library collection: LP1_DSMZ cell viability assay (AID 1918982); also: nearly all actives have a fitted effect of over 35% in size
How it was run: as §1

[3] = Quantitative High-Throughput drug screen in 47 multiple myeloma cell lines against the NCATS MIPE library collection: L363_DSMZ cell viability assay (AID 1918984); also: nearly all actives have a fitted effect of over 40% in size
How it was run: as §1

[4] = Quantitative High-Throughput drug screen in 47 multiple myeloma cell lines against the NCATS MIPE library collection: KMS34_JCRB cell viability assay (AID 1918985); also: nearly all actives have a fitted effect of over 40% in size
How it was run: as §1

[5] = Quantitative High-Throughput drug screen in 47 multiple myeloma cell lines against the NCATS MIPE library collection: SKMM1_PLB cell viability assay (AID 1919863); details: SKMM1 myeloma viability, CellTiter-Glo ATP, 48 h; viability: active compounds read low; also: nearly all actives have a fitted effect of over 35% in size
How it was run: as §1

[6] = Quantitative High-Throughput drug screen in 47 multiple myeloma cell lines against the NCATS MIPE library collection: XG6_PLB cell viability assay (AID 1919865); also: nearly all actives have a fitted effect of over 40% in size
How it was run: as §1

[7] = Quantitative High-Throughput drug screen in 47 multiple myeloma cell lines against the NCATS MIPE library collection: XG1_PLB cell viability assay (AID 1919866); also: nearly all actives have a fitted effect of over 35% in size
How it was run: as §1

[8] = Quantitative High-Throughput drug screen in 47 multiple myeloma cell lines against the NCATS MIPE library collection: PE2_PLB cell viability assay (AID 1919869); also: nearly all actives have a fitted effect of over 35% in size
How it was run: as §1

[9] = Quantitative High-Throughput drug screen in 47 multiple myeloma cell lines against the NCATS MIPE library collection: PCM6_Riken cell viability assay (AID 1919870); also: nearly all actives have a fitted effect of over 30% in size
How it was run: as §1

[10] = Quantitative High-Throughput drug screen in 47 multiple myeloma cell lines against the NCATS MIPE library collection: OPM2_DSMZ cell viability assay (AID 1919872); also: nearly all actives have a fitted effect of over 30% in size
How it was run: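 CellTiter-Glo luminescence (ATP) after 48 h compound exposure, 37C/5% CO2; 500 cells/well; MIPE 4.0 approved/investigational drugs pinned in; DMSO = 100%, media only = 0% viability.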

[11] = Quantitative High-Throughput drug screen in 47 multiple myeloma cell lines against the NCATS MIPE library collection: KMS28PE_JCRB cell viability assay (AID 1918983); also: nearly all actives have a fitted effect of over 35% in size
How it was run: as §1

[12] = Quantitative High-Throughput drug screen in 47 multiple myeloma cell lines against the NCATS MIPE library collection: OPM1_PLB cell viability assay (AID 1918989); also: nearly all actives have a fitted effect of over 40% in size
How it was run: as §1

[13] = Quantitative High-Throughput drug screen in 47 multiple myeloma cell lines against the NCATS MIPE library collection: U266_ATCC cell viability assay (AID 1919864); also: nearly all actives have a fitted effect of over 35% in size
How it was run: as §1

[14] = Quantitative High-Throughput drug screen in 47 multiple myeloma cell lines against the NCATS MIPE library collection: RPMI8226_ATCC cell viability assay (AID 1919871); also: nearly all actives have a fitted effect of over 30% in size
How it was run: as §1

[15] = Quantitative High-Throughput drug screen in 47 multiple myeloma cell lines against the NCATS MIPE library collection: OCIMY7_PLB cell viability assay (AID 1918987); details: OCI-MY7 myeloma viability, CellTiter-Glo ATP, 48 h; viability (% of DMSO): at 45.8 µM (top of the series); also: nearly all actives have a fitted effect of over 65% in size
How it was run: as §1

[16] = Quantitative High-Throughput drug screen in 47 multiple myeloma cell lines against the NCATS MIPE library collection: VP6_DJ cell viability assay (AID 1919867); also: nearly all actives have a fitted effect of over 40% in size
How it was run: as §1

[17] = Quantitative High-Throughput drug screen in 47 multiple myeloma cell lines against the NCATS MIPE library collection: MM1S_ATCC cell viability assay (AID 1918980); also: nearly all actives have a fitted effect of over 45% in size
How it was run: as §1

[18] = Quantitative High-Throughput drug screen in 47 multiple myeloma cell lines against the NCATS MIPE library collection: MM1R_ATCC cell viability assay (AID 1918981); also: nearly all actives have a fitted effect of over 35% in size
How it was run: as §1

[19] = Quantitative High-Throughput drug screen in 47 multiple myeloma cell lines against the NCATS MIPE library collection: OCIMY5_PLB cell viability assay (AID 1918988); also: nearly all actives have a fitted effect of over 65% in size
How it was run: as §1

[20] = Quantitative High-Throughput drug screen in 47 multiple myeloma cell lines against the NCATS MIPE library collection: UTMC2_PLB cell viability assay (AID 1919868); details: CellTiter-Glo ATP luminescence, 48 h; viability (% of DMSO control): at 45.8 µM (top of the series); also: nearly all actives have a fitted effect of over 55% in size
How it was run: as §1
Potency is read from the fitted curve at half-maximal effect.

CCCc1nc(C(C)(C)O)c(C(=O)O)n1Cc1ccc(-c2ccccc2-c2nn[nH]n2)cc1
inactive: Potency [1] | Potency [2] | Potency [3] | Potency [4] | viability [5] 131% | Potency [6] | Potency [7] | Potency [8] | Potency [9] | Potency [10]

C[C@H](NC(=O)[C@@H](O)c1cc(F)cc(F)c1)C(=O)N[C@@H]1C(=O)N(C)c2ccccc2-c2ccccc21
inactive: Potency [1] | Potency [2] | Potency [11] | Potency [4] | Potency [12] | Potency [13] | Potency [9] | Potency [14] | Potency [10]
active: Potency [6] 11.8 µM | Potency [7] 16.6 µM

CON=C(C(=O)N[C@@H]1C(=O)N2C(C(=O)O)=C(CSC(=O)c3ccco3)CS[C@H]12)c1csc(N)n1
inactive: Potency [1] | Potency [2] | Potency [11] | Potency [15] | Potency [12] | viability [5] 134% | Potency [7] | Potency [16] | Potency [10]

FC(F)c1nc2ccccc2n1-c1nc(N2CCOCC2)nc(N2CCOCC2)n1
active: Potency [17] 0.59 µM | Potency [18] 0.743 µM | Potency [2] 0.0209 µM | Potency [11] 0.418 µM | Potency [4] 1.32 µM | Potency [15] 0.372 µM | Potency [19] 1.32 µM | Potency [12] 0.469 µM | Potency [5] 1.48 µM | Potency [6] 0.59 µM | Potency [7] 0.209 µM | Potency [16] 0.132 µM | Potency [20] 0.118 µM | Potency [8] 0.372 µM | Potency [14] 0.296 µM | Potency [10] 2.09 µM

C[C@]12C=CC(=O)N[C@@H]1CC[C@H]1[C@H]3CC[C@@H](C(=O)Nc4cc(C(F)(F)F)ccc4C(F)(F)F)[C@@]3(C)CC[C@@H]12
active: Potency [15] 16.6 µM | Potency [19] 16.6 µM | Potency [6] 16.6 µM | Potency [7] 13.2 µM | Potency [9] 4.69 µM | Potency [10] 10.5 µM
inactive: Potency [1] | Potency [2] | Potency [13] | Potency [20]

Cc1ccc2nc(NCCN)c3ncc(C)n3c2c1
active: Potency [17] 1.66 µM | Potency [18] 3.32 µM | Potency [2] 2.64 µM | Potency [11] 4.18 µM | Potency [4] 8.33 µM | Potency [15] 6.62 µM | Potency [19] 1.32 µM | Potency [12] 13.2 µM | Potency [5] 4.69 µM | Potency [13] 3.72 µM | Potency [6] 1.87 µM | Potency [7] 2.35 µM | Potency [20] 4.69 µM | Potency [9] 2.64 µM | Potency [10] 11.8 µM

C[C@@H]1CC[C@@]2(OC1)OC1CC3C4CC=C5CC(O)CCC5(C)C4CCC3(C)C1[C@@H]2C (stereo partly specified)
inactive: Potency [17] | Potency [18] | Potency [2] | Potency [11] | Potency [3] | Potency [4] | Potency [15] | Potency [12] | viability [5] 155% | Potency [9] | Potency [14] | Potency [10]

Cc1cnn(C)c1C(=O)Nc1cc(Nc2ccc3c(C=Cc4ccccn4)n[nH]c3c2)ccc1F
active: Potency [17] 20.9 µM | Potency [18] 26.4 µM | Potency [2] 20.9 µM | Potency [11] 29.6 µM | Potency [3] 4.69 µM | Potency [12] 4.69 µM | Potency [6] 5.9 µM | Potency [7] 4.69 µM | Potency [20] 10.5 µM | Potency [8] 2.64 µM | Potency [9] 4.69 µM | Potency [14] 26.4 µM | Potency [10] 18.7 µM

CON=C(C(=O)N[C@@H]1C(=O)N2C(C(=O)O)=C(Cn3ccc(=N)n3CCO)CS[C@H]12)c1csc(N)n1
inactive: Potency [17] | Potency [18] | Potency [2] | Potency [11] | Potency [3] | Potency [4] | Potency [19] | viability [5] 112% | Potency [6] | Potency [8] | Potency [9] | Potency [14]

c1ccc(CNc2nc(NCc3ccccc3)c3ccccc3n2)cc1
active: Potency [17] 8.33 µM | Potency [18] 26.4 µM | Potency [2] 23.5 µM | Potency [11] 23.5 µM | Potency [3] 5.26 µM | Potency [4] 20.9 µM | Potency [15] 4.69 µM | Potency [19] 20.9 µM | Potency [12] 7.43 µM | Potency [5] 29.6 µM | Potency [6] 8.33 µM | Potency [7] 7.43 µM | Potency [16] 8.33 µM | Potency [20] 10.5 µM | Potency [8] 11.8 µM | Potency [9] 8.33 µM

Cc1nc(NC(=O)N2CCC[C@@H]2C(N)=O)sc1-c1ccnc(C(C)(C)C(F)(F)F)c1
inactive: Potency [9]
active: Potency [1] 0.0935 µM | Potency [2] 1.48 µM | Potency [11] 0.296 µM | Potency [4] 1.87 µM | Potency [19] 0.935 µM | Potency [12] 2.96 µM | Potency [5] 6.62 µM | Potency [13] 8.33 µM | Potency [6] 1.87 µM | Potency [7] 3.32 µM | Potency [8] 4.69 µM | Potency [14] 3.32 µM | Potency [10] 20.9 µM

OCc1ccccc1O[C@@H]1O[C@H](CO)[C@H](O)[C@H](O)[C@H]1O
inactive: Potency [18] | Potency [2] | Potency [11] | Potency [3] | Potency [4] | Potency [13] | Potency [16] | Potency [20] | Potency [8] | Potency [9] | Potency [14]
active: Potency [17] 20.9 µM | Potency [15] 26.4 µM
